{"source": "PubChem BioAssay (Tox21)", "note": "Records with an inconclusive call do not appear. A number with no mark means an inactive call. The call rests on the fitted dose curve; in most records, active means well fitted cell-killing curve with a large enough effect in the repeat runs; inconclusive means weak or mixed curves, or effect the other way; inactive means no such curve, though single readings can be large or run the other way. On the % scale 0 is the no-effect control and ±100 the full control effect.", "data": [{"test": "qHTS assay to identify small molecule antagonists of the vitamin D receptor (VDR) signaling pathway - cell viability counter screen (AID 743225); further: nearly all actives have a fitted effect of over 50% in size", "settings": "VDR-bla HEK293T viability, CellTiter-Glo luminescence, 16 h; series mostly up to 61 µM; viability change, negative = cytotoxic: at the top concentration", "source_text": "U.S. Tox21 Program National Center for Advancing Translational Sciences [NCATS] NIH Chemical Genomics Center [NCGC] U.S. Environmental Protection Agency [EPA] National Institutes of Environmental Health Sciences [NIEHS] National Toxicology Program [NTP] U.S. Food and Drug Administration [FDA] Tox21 Assay Overview: The vitamin D receptor (VDR), a member of nuclear hormone receptor superfamily, plays a critical role in calcium homeostasis and bone metabolism. It is also involved in cell differentiation and growth, and thrombogenicity. To identify the compounds that inhibit VDR signaling, the VDR-UAS-bla HEK 293T cell line (Invitrogen, Carlsbad, CA, USA) containing a beta-lactamase reporter gene under the control of an upstream activator sequence (UAS) was used to screen the Tox21 10K compound library. The cytotoxicity of the Tox21 compound library against the VDR-bla cell line was tested in parallel by measuring the cell viability using CellTiter-Glo assay (Promega, Madison, WI) in the same wells.\nTox21 Assay Protocol Summary: VDR-bla cells were dispensed at 2,000 cells/5 uL of assay medium per well into black wall/clear-bottom 1536-well plates using a Multidrop Combi (Thermo Fisher Scientific, Waltham, MA) dispenser. After the assay plates were incubated at a 37C and 5% CO2 for 4 h, 23 nL of compounds dissolved in DMSO, positive controls or DMSO only was transferred to the assay plate by a Pintool station (Kalypsys, San Diego, CA), followed by addition of 1 uL of 1-alpha, 25-Dihydroxy Vitamin D3 (3 nM, final concentration in the wells) using a Bioraptr Flying Reagent Dispenser (FRD) workstation (Beckman Coulter, Indianapolis, IN). The plates were incubated at 37C and 5% CO2 for 16 h, and then 1 uL of LiveBLAzerTM B/G FRET substrate was added using a Bioraptr FRD. The plates were incubated at room temperature for 2 h and fluorescence intensity was measured by an Envision plate reader (PerkinElmer, Shelton, CT). For cell viability readout that measures cytotoxicity, 3 ul/well of CellTiter-Glo reagent was added into the assay plates using a Bioraptr FRD. After 30 min incubation at room temperature, the luminescence intensity in the plates was measured using a ViewLux plate reader (PerkinElmer).", "values": [{"smiles": "Cc1ccc(N)cc1S(=O)(=O)O", "viability change, negative = cytotoxic": "-15.3%"}, {"smiles": "COc1c2occc2c(OC)c2c(=O)cc(C)oc12", "viability change, negative = cytotoxic": "8.54%"}, {"smiles": "CC(O)CC(C)O", "note": "(stereo not given)", "viability change, negative = cytotoxic": "9.65%"}, {"smiles": "c1ccc2c(CC3=NCCN3)cccc2c1", "viability change, negative = cytotoxic": "1.05%"}, {"smiles": "CC1(C)O[C@H]2CC(=O)OC[C@]23[C@H]2CC[C@@]4(C)[C@H](c5ccoc5)OC(=O)[C@H]5O[C@]54[C@]2(C)C(=O)C[C@@H]13", "viability change, negative = cytotoxic": "6.46%"}, {"smiles": "O=[N+]([O-])c1c(Cl)cc(Cl)cc1Cl", "viability change, negative = cytotoxic": "6.49%"}, {"smiles": "Fc1ccccc1", "viability change, negative = cytotoxic": "0% [at 78.8 µM]"}, {"smiles": "O=C1OCCO1", "viability change, negative = cytotoxic": "8.8% [at 78.8 µM]"}, {"smiles": "C=CCOC(=O)CCCCCC", "viability change, negative = cytotoxic": "9.9%"}, {"smiles": "CC(=O)c1cc(C)oc1C", "viability change, negative = cytotoxic": "7.66% [at 78.8 µM]"}, {"smiles": "COc1cc(/C=C/C(N)=O)cc(OC)c1OC", "viability change, negative = cytotoxic": "-25.4%"}, {"smiles": "O=Cc1cc2ccccc2o1", "viability change, negative = cytotoxic": "4.97%"}, {"smiles": "Cc1c(NC(=O)c2cccnc2)c(=O)n(-c2ccccc2)n1C", "viability change, negative = cytotoxic": "0.128%"}, {"smiles": "CC1CCc2c(N3CCC(O)CC3)c(F)cc3c(=O)c(C(=O)O)cn1c23", "note": "(stereo not given)", "viability change, negative = cytotoxic": "2%"}, {"smiles": "Cc1c(N)cccc1Cl", "viability change, negative = cytotoxic": "0%"}, {"smiles": "Cc1ccccc1C(N)=O", "viability change, negative = cytotoxic": "9.07%"}, {"smiles": "CC(C)c1ccc(C=O)cc1", "viability change, negative = cytotoxic": "4.37%"}, {"smiles": "COc1cc2c(cc1OC)C(=O)C(CC1CCN(Cc3ccccc3)CC1)C2", "note": "(stereo not given)", "viability change, negative = cytotoxic": "-31.2%"}, {"smiles": "CC(C)CO", "viability change, negative = cytotoxic": "-21.3% [at 78.8 µM]"}, {"smiles": "CCCCC1CCC(O)CC1", "note": "(stereo not given)", "viability change, negative = cytotoxic": "1.21%"}, {"smiles": "CCO[Si](CC)(OCC)OCC", "viability change, negative = cytotoxic": "4.05%"}, {"smiles": "CCCC(=O)Nc1ccc(OCC(O)CNC(C)C)c(C(C)=O)c1", "note": "(stereo not given)", "viability change, negative = cytotoxic": "0.373%"}, {"smiles": "COc1cc(OC)nc(O[C@H](C(=O)O)C(OC)(c2ccccc2)c2ccccc2)n1", "viability change, negative = cytotoxic": "5.34%"}, {"smiles": "CC(C)(CO)C(O)C(=O)NCCCO", "note": "(stereo not given)", "viability change, negative = cytotoxic": "10.6%"}, {"smiles": "Nc1nc(-c2ccccc2)c(Br)c(=O)[nH]1", "viability change, negative = cytotoxic": "23.7%"}, {"smiles": "CC(C)(C)NC[C@H](O)COc1cccc2c1CCCC2=O", "viability change, negative = cytotoxic": "-5.31%"}, {"smiles": "COC(=O)/C=C\\C(=O)O", "viability change, negative = cytotoxic": "0.468%"}, {"smiles": "CCCCCCCCCOC(=O)c1ccccc1C(=O)OCCCCCCCCC", "viability change, negative = cytotoxic": "0%"}, {"smiles": "CCOCCOCC", "viability change, negative = cytotoxic": "1.55% [at 78.8 µM]"}, {"smiles": "O=C(O)CONC(=O)c1ccccc1", "viability change, negative = cytotoxic": "10.2%"}, {"smiles": "C=C(C)c1cccc(C(C)(C)N=C=O)c1", "viability change, negative = cytotoxic": "2.7%"}, {"smiles": "CCCCCCCCCCCCCCCCCCOCCO", "viability change, negative = cytotoxic": "0.925% [at 28.5 µM]"}, {"smiles": "CCOC(=O)CC1(C)OCC(C)O1", "note": "(stereo not given)", "viability change, negative = cytotoxic": "1.21%"}, {"smiles": "CCc1occc(=O)c1O", "viability change, negative = cytotoxic": "16.2%"}, {"smiles": "CN(C)CCOC(=O)C(c1ccccc1)C1(O)CCCC1", "note": "(stereo not given)", "viability change, negative = cytotoxic": "-17.2%"}, {"smiles": "C=CCSSCCC", "viability change, negative = cytotoxic": "2.06%"}, {"smiles": "CC(C)C[C@@H]1[C@H](c2ccccc2)OC(=O)N1CCCN1CCCCCC1", "viability change, negative = cytotoxic": "0.941%"}, {"smiles": "O=C1NC(c2ccccc2)(c2ccccc2)C(=O)N1COP(=O)(O)O", "viability change, negative = cytotoxic": "0.476%"}, {"smiles": "C=CC(=O)OCC1CCCO1", "note": "(stereo not given)", "viability change, negative = cytotoxic": "-1.28%"}, {"smiles": "C/C=C(\\C)C(C)=O", "viability change, negative = cytotoxic": "5.85%"}]}]}
